In PubChem BioAssay (Tox21):
Inconclusive results are not listed. Calls of active or inactive are those of the source. Calls come from the whole dose curve; as a rule, active = well fitted activation curve with a large enough effect in the repeat runs; inconclusive = weak or mixed curves; inactive = flat fitted curve, though single readings scatter.

test: A CellTox Green Cytotoxicity Assay to monitor cytotoxicity in HEK293 cells - 40 hour (AID 1224871); details: CellTox Green fluorescence; series mostly up to 76.8 µM; cytotoxicity increase: at the top concentration; note: nearly all actives have a fitted effect of over 45% in size
Source text: National Center for Advancing Translational Sciences [NCATS]
NIH Chemical Genomics Center [NCGC]
U.S. Environmental Protection Agency [EPA]
National Institutes of Environmental Health Sciences [NIEHS]
National Toxicology Program [NTP]
Cell-based models are critical for drug discovery. Determining the natural cytotoxic effects resulting from test compounds is an essential research activity. A CellTox Green Cytotoxicity Assay to monitor cytotoxicity in real time of continues cell culture during 40 hours of the compound treatment was used to screen Tox21 10K library compounds in Hek293 cells. CellTox Green Cytotoxicity Assay is a nonlytic, homogeneous, biofluorescent method to measure cytotoxicity in cell culture after experimental manipulation. The assay system uses a proprietary asymmetric cyanine dye that is excluded from viable cells but preferentially stains the dead cell's DNA. […] Viable cells produce no appreciable increases in fluorescence. Therefore, the fluorescence signal produced by the binding interaction with dead cell DNA is proportional to cytotoxicity.
The mixture of Hek293 cell suspension and reagents were dispensed at 600cells/6 ul/well in 1536-well tissue culture treated black solid bottom plates using a Multidrop dispenser. After the assay plates were incubated at a 37 C/5% CO2 incubator for 5 hours, 23 nL of compounds dissolved in DMSO, positive and negative controls was transferred to the assay plate by a pintool work station. The plates were incubated at 37 C for 40 hours. The fluorescence intensity were measured at 0h, 8h, 16h, 24h, 32h and 40h time points using ViewLux plate reader during compound treatment.
% is set by controls: 0 for no effect and ±100 for the full control effect; potency is the fitted concentration of half-maximal effect.

Q: Which Potency does the source give for CN(C)CC/C=C1\c2ccccc2Sc2ccc(Cl)cc21 here?
A: 23.9 µM (active)

Q: For Cc1ccc2c(c1[N+](=O)[O-])C(=O)c1ccccc1C2=O, which “cytotoxicity increase” value is on record?
A: 2.28% [at 35.3 µM] (inactive)

Q: For CC(=O)OCCC1CCCCC1, which “cytotoxicity increase” value is on record?
A: -10.7% (inactive)

Q: With CCC(=O)OCc1ccc(OC)cc1 as the molecule, how does the “cytotoxicity increase” value read?
A: -12.6% (inactive)

Q: Which “cytotoxicity increase” value does the source give for Cc1cn([C@H]2C[C@H](F)[C@@H](CO)O2)c(=O)[nH]c1=O here?
A: 0.818% [at 35.3 µM] (inactive)

Q: For CC(C)(C)C(O)/C=C/c1ccc2c(c1)OCO2 (stereo not given), which “cytotoxicity increase” value is on record?
A: 11.9% [at 35.3 µM] (inactive)

Q: Which “cytotoxicity increase” value does the source give for CC(=O)NCCO here?
A: 1.18% (inactive)

Q: For C/C(C=O)=C\c1ccccc1, which “cytotoxicity increase” value is on record?
A: 4.94% (inactive)

Q: For O=C(O)c1cccc(Oc2ccccc2)c1, which “cytotoxicity increase” value is on record?
A: -9.24% (inactive)

Q: With CC[C@H]1OC(=O)[C@H](C)[C@@H](O[C@H]2C[C@@](C)(OC)[C@@H](O)[C@H](C)O2)[C@H](C)[C@@H](O[C@@H]2O[C@H](C)C[C@H](N(C)C)[C@H]2O)[C@](C)(O)C[C@@H](C)C(=O)[C@H](C)[C@@H](O)[C@]1(C)O as the molecule, how does the “cytotoxicity increase” value read?
A: -5.08% [at 35.3 µM] (inactive)

Q: With CCCCCCCC(=O)OCCCCCC as the molecule, how does the “cytotoxicity increase” value read?
A: 18.7% (inactive)

Q: With O=C1OC[C@H](Cc2cccc(O)c2)[C@H]1Cc1cccc(O)c1 as the molecule, how does the “cytotoxicity increase” value read?
A: -2.81% [at 35.3 µM] (inactive)

Q: For CC(=O)N[C@@H](Cc1ccc(O)cc1)C(=O)O, which “cytotoxicity increase” value is on record?
A: -6.57% [at 35.3 µM] (inactive)

Q: Which “cytotoxicity increase” value does the source give for O=c1[nH]c2cc(C(F)(F)F)c(N3CCOCC3)cc2n(CP(=O)(O)O)c1=O here?
A: -7.51% [at 35.3 µM] (inactive)

Q: For CCCOC(=O)c1c(Cl)c(Cl)c(Cl)c(Cl)c1C(=O)OCCC, which “cytotoxicity increase” value is on record?
A: 24.4% (inactive)

Q: For CC(C)C(=O)OCCOc1ccccc1, which “cytotoxicity increase” value is on record?
A: 14.7% (inactive)

Q: With O=P(O)(O)Oc1ccccc1 as the molecule, how does the “cytotoxicity increase” value read?
A: 16.5% (inactive)

Q: Which “cytotoxicity increase” value does the source give for CC(C)c1ccc(C(=O)N=C(N)N)cc1S(C)(=O)=O here?
A: -11.4% [at 35.3 µM] (inactive)

Q: For COC(CC(C)CCCC(C)(C)O)OC (stereo not given), which “cytotoxicity increase” value is on record?
A: -0.927% (inactive)

Q: For CCCCCCCC/C=C/C(=O)O, which “cytotoxicity increase” value is on record?
A: 6.82% [at 35.3 µM] (inactive)

Q: For Cc1ccc(N(CCO)CCO)cc1, which “cytotoxicity increase” value is on record?
A: -0.357% (inactive)

Q: For CC1CCC(C(C)CS)CC1S (stereo not given), which Potency is on record?
A: 49 µM (active)

Q: With CCN(CC)CCNC(=O)c1cc(Cl)c(N)cc1OC as the molecule, how does the “cytotoxicity increase” value read?
A: 3.69% [at 35.3 µM] (inactive)

Q: For CCC(C)(C)C(=O)O, which “cytotoxicity increase” value is on record?
A: 20.1% (inactive)

Q: For Cc1cc(CCCOc2c(C)cc(-c3noc(C(F)(F)F)n3)cc2C)on1, which “cytotoxicity increase” value is on record?
A: -12.8% [at 35.3 µM] (inactive)

Q: With CC(C(=O)O)c1ccc(C(=O)c2cccs2)cc1 (stereo not given) as the molecule, how does the “cytotoxicity increase” value read?
A: -0.555% [at 35.3 µM] (inactive)

Q: Which “cytotoxicity increase” value does the source give for O=C1OC(=O)c2c(Br)c(Br)c(Br)c(Br)c21 here?
A: 18% (inactive)

Q: Which “cytotoxicity increase” value does the source give for Nc1ccc(N=Nc2ccc(N)cc2)cc1 here?
A: -15.8% [at 35.3 µM] (inactive)

Q: With O=C(CCS)OCC(COC(=O)CCS)(COC(=O)CCS)COC(=O)CCS as the molecule, how does the “cytotoxicity increase” value read?
A: 11.8% (inactive)

Q: For CC(C)Cc1ccc(CC(=O)O)cc1, which Potency is on record?
A: 15.1 µM (active)

Q: With CC1=CC[C@@]23C[C@@H]1C(C)(C)[C@@H]2CC[C@H]3C as the molecule, how does the “cytotoxicity increase” value read?
A: 27.2% (inactive)

Q: Which “cytotoxicity increase” value does the source give for CCN(Cc1cccc(S(=O)(=O)O)c1)c1ccc(C(=C2C=CC(=[N+](CC)Cc3cccc(S(=O)(=O)O)c3)C=C2)c2ccc(O)cc2S(=O)(=O)[O-])cc1 here?
A: 0.619% [at 35.3 µM] (inactive)

Q: For O=C(O)CN1C(=O)c2cccc3cccc(c23)C1=O, which “cytotoxicity increase” value is on record?
A: 3.1% [at 35.3 µM] (inactive)

Q: With CN=C(N)NC(=O)Nc1c(C)cccc1C as the molecule, how does the “cytotoxicity increase” value read?
A: -3.1% [at 35.3 µM] (inactive)

Q: Which “cytotoxicity increase” value does the source give for O=C(O)/C=C/c1ccc(O)c(O)c1 here?
A: -8.5% (inactive)

Q: With CC(=O)OC(C)C[N+](C)(C)C (stereo not given) as the molecule, how does the “cytotoxicity increase” value read?
A: 5.85% [at 35.3 µM] (inactive)

Q: With FC(F)(F)C(F)(F)C(F)(F)C(F)(F)CCI as the molecule, how does the “cytotoxicity increase” value read?
A: -7.37% [at 35.3 µM] (inactive)

Q: Which “cytotoxicity increase” value does the source give for O=C(O)CO here?
A: -17.4% (inactive)

Q: Which “cytotoxicity increase” value does the source give for COc1cc(S(=O)(=O)Nc2ccccc2)c(OC)cc1N here?
A: -9.86% (inactive)

Q: Which “cytotoxicity increase” value does the source give for SCCc1cnccn1 here?
A: -12.9% (inactive)
